The supplement of paper PMC8728848
Only a selection was taken, and the strongest signals are over-represented in it overall.

Assays:
Assay in all cases: glycan array binding signal (z-score within array); higher = stronger binding
Details in all cases: glycan notation: IUPAC condensed, linker removed
Fuc(a1-2)Gal(b1-3)GalNAc = target: Fuc(a1-2)Gal(b1-3)GalNAc
Summary of the method: (§1)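 Arrays were curated from the Consortium for Functional Glycomics database, 3228 in total, and kept only where the protein sequence was available. Binding is expressed as a within-array Z-score. This score was averaged across arrays of the same protein sequence at different concentrations or buffers and across linkers, and negative values can be read as non-binding.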

[1] = target: Fuc(a1-2)Gal(b1-3)GalNAc(a1-3)[Fuc(a1-2)]Gal(b1-4)GlcNAc
Summary of the method: as §1

Fuc(a1-2)Gal(b1-3)GlcNAc = target: Fuc(a1-2)Gal(b1-3)GlcNAc
Summary of the method: as §1

[2] = target: Fuc(a1-2)Gal(b1-3)GlcNAc(b1-2)Man(a1-3)[Fuc(a1-2)Gal(b1-3)GlcNAc(b1-2)Man(a1-6)]Man(b1-4)GlcNAc(b1-4)GlcNAc
Summary of the method: as §1

[3] = target: Fuc(a1-2)Gal(b1-3)GlcNAc(b1-3)Gal(b1-4)Glc
Summary of the method: as §1

Fuc(a1-2)Gal(b1-4)Glc6S = target: Fuc(a1-2)Gal(b1-4)Glc6S
Summary of the method: as §1

[4] = target: Fuc(a1-2)Gal(b1-4)GlcNAc(b1-3)Gal(b1-4)GlcNAc(b1-2)Man(a1-3)[Fuc(a1-2)Gal(b1-4)GlcNAc(b1-3)Gal(b1-4)GlcNAc(b1-2)Man(a1-6)]Man(b1-4)GlcNAc(b1-4)GlcNAc
Summary of the method: as §1

[5] = target: Fuc(a1-2)[Gal(a1-3)]Gal(b1-3)GlcNAc
Summary of the method: as §1

[6] = target: Fuc(a1-2)[Gal(a1-3)]Gal(b1-3)GlcNAc(b1-2)Man(a1-3)[Fuc(a1-2)[Gal(a1-3)]Gal(b1-3)GlcNAc(b1-2)Man(a1-6)]Man(b1-4)GlcNAc(b1-4)GlcNAc
Summary of the method: as §1

[7] = target: Fuc(a1-2)[Gal(a1-3)]Gal(b1-4)GlcNAc
Summary of the method: as §1

[8] = target: Fuc(a1-2)[Gal(a1-3)]Gal(b1-4)[Fuc(a1-3)]Glc
Summary of the method: as §1

[9] = target: Fuc(a1-2)[GalNAc(a1-3)]Gal
Summary of the method: as §1

[10] = target: Fuc(a1-2)[GalNAc(a1-3)]Gal(b1-3)GalNAc(b1-3)Gal(a1-4)Gal(b1-4)Glc
Summary of the method: as §1

[11] = target: Fuc(a1-2)[GalNAc(a1-3)]Gal(b1-3)GlcNAc(b1-2)Man(a1-3)[Fuc(a1-2)[GalNAc(a1-3)]Gal(b1-3)GlcNAc(b1-2)Man(a1-6)]Man(b1-4)GlcNAc(b1-4)GlcNAc
Summary of the method: as §1

[12] = target: Fuc(a1-2)[GalNAc(a1-3)]Gal(b1-4)Glc
Summary of the method: as §1

[13] = target: Fuc(a1-3)[Gal(b1-4)]GlcNAc(b1-6)[Gal(b1-3)GlcNAc(b1-3)]Gal(b1-4)Glc
Summary of the method: as §1

Fuc(a1-4)GlcNAc = target: Fuc(a1-4)GlcNAc
Summary of the method: as §1

[14] = target: Gal(a1-3)Gal(b1-4)GlcNAc(b1-2)Man(a1-3)[Gal(a1-3)Gal(b1-4)GlcNAc(b1-2)Man(a1-6)]Man(b1-4)GlcNAc(b1-4)GlcNAc
Summary of the method: as §1

[15] = target: Gal(a1-4)Gal(b1-3)GlcNAc(b1-2)Man(a1-3)[Gal(a1-4)Gal(b1-3)GlcNAc(b1-2)Man(a1-6)]Man(b1-4)GlcNAc(b1-4)GlcNAc
Summary of the method: as §1

[16] = target: Gal(a1-4)Gal(b1-4)GlcNAc(b1-3)Gal(b1-4)Glc
Summary of the method: as §1

Gal(a1-4)GlcNAc = target: Gal(a1-4)GlcNAc
Summary of the method: as §1

Gal(b1-3)GlcNAc(b1-2)Man = target: Gal(b1-3)GlcNAc(b1-2)Man
Summary of the method: as §1

[17] = target: Gal(b1-3)GlcNAc(b1-2)[Gal(b1-3)GlcNAc(b1-6)]Man(a1-6)[Gal(b1-3)GlcNAc(b1-2)Man(a1-3)]Man(b1-4)GlcNAc(b1-4)GlcNAc
Summary of the method: as §1

[18] = target: Gal(b1-3)GlcNAc(b1-3)Gal(b1-3)GlcNAc
Summary of the method: as §1

[19] = target: Gal(b1-3)GlcNAc(b1-3)Gal(b1-4)[Fuc(a1-3)]GlcNAc
Summary of the method: as §1

[20] = target: Gal(b1-3)GlcNAc(b1-6)Gal(b1-4)GlcNAc
Summary of the method: as §1

[21] = target: Gal(b1-3)GlcNAc(b1-6)GalNAc
Summary of the method: as §1

Gal(b1-4)GlcNAc = target: Gal(b1-4)GlcNAc
Summary of the method: as §1

[22] = target: Gal(b1-4)GlcNAc(a1-6)Gal(b1-4)GlcNAc
Summary of the method: as §1

Gal(b1-4)GlcNAc(b1-2)Man = target: Gal(b1-4)GlcNAc(b1-2)Man
Summary of the method: as §1

[23] = target: Gal(b1-4)GlcNAc(b1-2)Man(a1-3)Man(b1-4)GlcNAc(b1-4)GlcNAc
Summary of the method: as §1

[24] = target: Gal(b1-4)GlcNAc(b1-2)Man(a1-3)[GlcNAc(b1-2)Man(a1-6)]Man(b1-4)GlcNAc(b1-4)GlcNAc
Summary of the method: as §1

[25] = target: Gal(b1-4)GlcNAc(b1-3)Gal(b1-4)Glc
Summary of the method: as §1

B1: PX14379A-bvu-539-28-539 (Bacteroides vulgatus) (protein)
chain: EPYSEIIEEDYVPTEADEIALLATTYSQLRFVMDWYGLFDLQEESGDVIVTPTRPNGWDDGGTYKQMHKHTWDNQQGQPQSIWDYCYKGIANANKILKRADEGFFTEESKPKVVAEVKGVRALWYSILCDTHGNIPIQTSFSEEVPVQSTRKQVFDFIINELKEVMPNLPTEVNKSTYGRLTQWGAKCLMARMYLNAGVYTGTPMWNECLEQCNDIINSGLFSLETNYTDIFKTENSGCVETIFAIPYDEVYNEGDNNGPVFGAHMKFLSSNSRKVFNMQTTPWGGSAANPQFINSYDPDDMRLKYTWLQGDQYSPDGVLITTFPNKLPSIYKTDTDDGYRVGKYEIKVGAKSLLSNDFPYFRYTEVLLMKAECLLRLGQNETEAAHIVSQIRERAFRESAHPEKATVDAAWLKGDTHINYGTLDEKGQIDDAGNTEVVELGGLYDEWGWEFAAEARRRTDMIRFGTYQKKSWFNHTPTANDLNGNSILFPIHLDHLNTNPNLQQNPGYAGK
glycan array binding signal (z-score) (Fuc(a1-2)Gal(b1-3)GalNAc): -0.448 | glycan array binding signal (z-score) [1]: -0.426 | glycan array binding signal (z-score) (Fuc(a1-2)Gal(b1-3)GlcNAc): -0.263 | glycan array binding signal (z-score) [2]: 8.31 | glycan array binding signal (z-score) [3]: -0.301 | glycan array binding signal (z-score) (Fuc(a1-2)Gal(b1-4)Glc6S): -0.232 | glycan array binding signal (z-score) [4]: 2.29 | glycan array binding signal (z-score) [5]: -0.419 | glycan array binding signal (z-score) [6]: 9.25 | glycan array binding signal (z-score) [7]: -0.199 | glycan array binding signal (z-score) [8]: -0.231 | glycan array binding signal (z-score) [9]: -0.215 | glycan array binding signal (z-score) [10]: -0.369 | glycan array binding signal (z-score) [11]: 1.23 | glycan array binding signal (z-score) [12]: -0.321 | glycan array binding signal (z-score) [13]: -0.44 | glycan array binding signal (z-score) (Fuc(a1-4)GlcNAc): -0.18 | glycan array binding signal (z-score) [14]: 3 | glycan array binding signal (z-score) [15]: 0.016 | glycan array binding signal (z-score) [16]: -0.391 | glycan array binding signal (z-score) (Gal(a1-4)GlcNAc): -0.226 | glycan array binding signal (z-score) (Gal(b1-3)GlcNAc(b1-2)Man): 0.056 | glycan array binding signal (z-score) [17]: 5.87 | glycan array binding signal (z-score) [18]: 0.03 | glycan array binding signal (z-score) [19]: -0.515 | glycan array binding signal (z-score) [20]: -0.27 | glycan array binding signal (z-score) [21]: -0.344 | glycan array binding signal (z-score) (Gal(b1-4)GlcNAc): -0.29 | glycan array binding signal (z-score) [22]: -0.203 | glycan array binding signal (z-score) (Gal(b1-4)GlcNAc(b1-2)Man): -0.28 | glycan array binding signal (z-score) [23]: 0.346 | glycan array binding signal (z-score) [24]: 3.64 | glycan array binding signal (z-score) [25]: -0.017
